Screens as filed in PubChem BioAssay.
Hits are enriched below; roughly 19% of the tested compounds scored in any of these assays.
HT1080-NT tox – kills 2HG-producing HT-1080-NT fibrosarcoma cells; AID 686970; HT-1080-NT fibrosarcoma viability, CellTiter-Glo ATP luminescence, 48 h; Potency, µM (titrated, usually from 46.1 µM), hits mostly cytotoxic; 360,000 tested, 1.6% active;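 also: NT is the 2HG producing partner of a matched IDH1 knockdown line; nearly all actives have a fitted effect of over 55% in size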
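Toxicity toward the 2HG-producing NT line was scored as %Activity, normalised to DMSO and no-cell wells, from CellTiter-Glo luminescence after 48 hours' treatment.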
KB-3-1 cytotox – KB-3-1 parental cell cytotoxicity. KB-3-1 viability, CellTiter-Glo ATP luminescence, 72 h. 400,000 tested, 1.4% active. AID 1347075. Potency, µM (doses to about 46.1 µM), usual class: cytotoxic; also: nearly all actives have a fitted effect of over 60% in size
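Parental KB-3-1 viability, qHTS format: 72 h compound exposure, 37 °C; CellTiter-Glo; media-only wells and DMSO plates as controls; concentration-effect fits on corrected data.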
DT40 TDP1 no CPT – qHTS for Inhibitors of human tyrosyl-DNA phosphodiesterase 1 (TDP1): qHTS in cells in absence of CPT; 420,000 tested, 15% active; Potency, µM (titrated, usually from 46.2 µM), most hits filed as inhibitors; DT40 Tdp1-/- hTDP1 cells, no CPT, ATP luminescence, 48 h; also: nearly all actives have a fitted effect of over 55% in size
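A cellular qHTS used chicken DT40 cells lacking endogenous Tdp1 but carrying stably transfected human TDP1. Compounds were applied without camptothecin, and cell growth kinetics were judged by ATP-dependent luminescence after ≥48 hr.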
KB-V1 cytotox – kills drug-selected multidrug resistant KB-V1 cells; KB-V1 MDR cells viability, CellTiter-Glo, 72 h; Potency, µM (highest dose often 46.1 µM), most hits filed as cytotoxic; 400,000 tested, 3.4% active; also: nearly all actives have a fitted effect of over 60% in size
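Luminescent ATP read-out (CellTiter-Glo, 10 min) measures survival of drug-selected KB-V1 MDR cells after 72 h, 37 degrees C compound exposure. Medium: phenol-red-free DMEM, 10% FBS. Values from fitted concentration-response curves.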
HT1080 IDH1KD tx – kills HT-1080 cells with IDH1 knockdown | 360,000 tested, 2% active | HT-1080 IDH1 knockdown viability, ATP luminescence, 48 h | Potency, µM (top dose mostly 46.1 µM), usual class: cytotoxic
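% activity derives from luminescence (CellTiter-Glo), normalised to DMSO and no-cell wells. HT-1080-IDH1KD cells, 750/well, had 48 h compound exposure at 37 °C.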
DT40 TDP1 CPT – DT40-hTDP1 cell growth loss with CPT | chicken DT40 Tdp1-/-;hTDP1 cells + 20 nM CPT, ATP luminescence, 48 h | Potency, µM (doses to about 46.2 µM), hits mostly inhibitors | 420,000 tested, 12% active | AID 686979; also: nearly all actives have a fitted effect of over 55% in size
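Chicken DT40 Tdp1-/- cells stably complemented with human TDP1 were seeded at 400 cells/well in medium containing 20 nM camptothecin, exposed to pin-transferred compounds, and grown at 37 °C for at least 48 hr. Viability was read as ATP luminescence.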
Numbers stand for hits. Calls follow the shape of the dose curve; as a rule, active = well fitted curve in the direction sought with a large enough effect; inconclusive = small, poorly fitted or top-dose-only effect, or another doubt; inactive = no such curve, though single readings can be large; an effect the other way counts as inactive or inconclusive.

What do the screens show for `COc1cccc(CNC(=O)c2ccc(-n3c(C)cc4c3CCC(C)C4)cc2)c1` (stereo unspecified)?
KB-3-1 cytotox: inactive; DT40 TDP1 no CPT: inconclusive; KB-V1 cytotox: inactive; DT40 TDP1 CPT: inconclusive

Results for CCOC(=O)c1[nH]c(C)c(C(=O)OC)c1C ?
HT1080-NT tox: inactive; KB-3-1 cytotox: inactive; DT40 TDP1 no CPT: inactive; KB-V1 cytotox: inactive; HT1080 IDH1KD tx: inactive; DT40 TDP1 CPT: inactive

What do the screens show for `CN(C)S(=O)(=O)c1ccc(C(=O)OCn2nnc3ccccc3c2=O)cc1`?
HT1080-NT tox: inactive; KB-3-1 cytotox: inactive; DT40 TDP1 no CPT: inconclusive; KB-V1 cytotox: inactive; HT1080 IDH1KD tx: inactive; DT40 TDP1 CPT: inactive

How did CSc1ccc(C2c3c(-c4ccccc4O)n[nH]c3C(=O)N2Cc2ccncc2)cc1 (stereo unspecified) do in these assays?
KB-3-1 cytotox: 13µM; DT40 TDP1 no CPT: 18µM; KB-V1 cytotox: inactive; DT40 TDP1 CPT: 23µM

How did COc1ccccc1C(=O)Nc1nc2cc3c(cc2s1)OCO3 do in these assays?
HT1080-NT tox: inactive; KB-3-1 cytotox: inactive; DT40 TDP1 no CPT: inactive; KB-V1 cytotox: inconclusive; HT1080 IDH1KD tx: inactive; DT40 TDP1 CPT: inconclusive

Results for COc1ccc(Oc2ncc3ncc(=O)n(Cc4cccs4)c3n2)cc1 ?
DT40 TDP1 no CPT: 23.1µM; DT40 TDP1 CPT: inconclusive

How did NC1=C(Br)C(=O)c2ncccc2C1=O do in these assays?
HT1080-NT tox: 3.26µM; KB-3-1 cytotox: 2.59µM; DT40 TDP1 no CPT: 1.64µM; KB-V1 cytotox: 3.66µM; HT1080 IDH1KD tx: 3.26µM; DT40 TDP1 CPT: 0.651µM

Results for Cn1c(=O)c2c(nc(NCc3ccccc3)n2CC(=O)NCc2ccccc2)n(C)c1=O ?
HT1080-NT tox: inactive; KB-3-1 cytotox: inactive; DT40 TDP1 no CPT: inactive; KB-V1 cytotox: inactive; HT1080 IDH1KD tx: inactive; DT40 TDP1 CPT: inactive

Results for CNC(=O)COC(=O)c1ccc2c(c1)S(=O)(=O)c1ccccc1C2=O ?
HT1080-NT tox: inactive; KB-3-1 cytotox: inactive; DT40 TDP1 no CPT: inactive; KB-V1 cytotox: inactive; HT1080 IDH1KD tx: inactive; DT40 TDP1 CPT: inactive

How did CCn1c(SCC(=O)Nc2ccc(Cl)cc2)nc2nc3c(cc2c1=O)CCCC3 do in these assays?
HT1080-NT tox: inactive; KB-3-1 cytotox: inactive; DT40 TDP1 no CPT: inconclusive; KB-V1 cytotox: 0.517µM; HT1080 IDH1KD tx: inactive; DT40 TDP1 CPT: inconclusive

What do the screens show for `C=C1C(=O)N(C)CCC1C(CC)C(=O)OC` (stereo unspecified)?
HT1080-NT tox: inactive; KB-3-1 cytotox: inactive; DT40 TDP1 no CPT: inactive; KB-V1 cytotox: inactive; HT1080 IDH1KD tx: inactive; DT40 TDP1 CPT: inactive

Results for Fc1cccc2sc(Nc3nc4c(F)cccc4s3)nc12 ?
HT1080-NT tox: inactive; KB-3-1 cytotox: inactive; DT40 TDP1 no CPT: 13µM; KB-V1 cytotox: inactive; HT1080 IDH1KD tx: inactive; DT40 TDP1 CPT: inconclusive

How did N/C(=N\OC(=O)c1ccccc1)C(Cc1ccccc1)C(=O)NOC(=O)c1ccccc1 (stereo unspecified) do in these assays?
HT1080-NT tox: inconclusive; KB-3-1 cytotox: inconclusive; DT40 TDP1 no CPT: 2.59µM; KB-V1 cytotox: inconclusive; HT1080 IDH1KD tx: inconclusive; DT40 TDP1 CPT: 2.91µM

Results for CNC(=O)C12CC3CC(C1)CC(c1ccc(C)cc1)(C3)C2 ?
HT1080-NT tox: inactive; KB-3-1 cytotox: inactive; DT40 TDP1 no CPT: inactive; KB-V1 cytotox: inactive; HT1080 IDH1KD tx: inactive; DT40 TDP1 CPT: inactive

What do the screens show for `COc1ccccc1N1CCN(c2ncnc3n[nH]c(Br)c23)CC1`?
HT1080-NT tox: inconclusive; KB-3-1 cytotox: inconclusive; DT40 TDP1 no CPT: inconclusive; KB-V1 cytotox: inconclusive; HT1080 IDH1KD tx: 18.4µM; DT40 TDP1 CPT: inconclusive
